About 83,000 compounds went through this panel and 20% of them were active in at least one assay; those are over-represented in the sample as a whole.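 Testing used 96-well plates and a 48-hour single-concentration exposure. Example: -40 means 40% of the starting cells died.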 Values without a mark were called inactive. Activity calls are given as the source filed them.
Each molecule was assayed on COLO 205 colon (assay: NCI-60 one-dose screen, 48 h (100 = growth as untreated, 0 = no growth, -100 = all killed)). Settings: 10 µM unless noted.
Procedure: Cells are grown in 96 well plates and exposed to the test compound for 48 hours. Compounds are tested at a single concentration, which is 10^-5 M for most compounds. The reported endpoint is percent growth (GI% or GIPRCNT), where numbers from 0 - 100% represent growth inhibition, and numbers from -100% - 0 represent cell death. For example, a value of 40 represents 60% growth inhibition. A value of 0 means no net growth occurred over the course of the experiment. A value of -40 indicates 40% of cells at the beginning of the experiment died by the end of the experiment. A value of -100 means all cells are dead at the end of the experiment.
NCI-60 Human Tumor Cell Lines Screen was performed using the standard one-dose NCI protocol, which is described in more detail at https://dtp.cancer.gov/discovery_development/nci-60/default.htm.
Compounds with GIPRCNT values below 10 were considered active. Activity score was based on GIPRCNT using the following formula: […]
Score is 0 for GIPRCNT values of 100 or above, 50 for GIPRCNT values of 0, and 100 for GIPRCNT values of -100.
`Nc1ncnc2c1ccn2-c1cccc(NC(=O)c2ccc(N3CCOCC3)c(C(F)(F)F)c2)c1` was tested, and the growth was 49%. Molecule `O=c1nc2c(-c3nc4ccccc4s3)n[nH]n2c2sc3c(c12)CCCC3` has a growth of 106%. For `Cc1cc([C@@H](C)Nc2ccccc2C(=O)O)c2nc(N3CCOCC3)cc(=O)n2c1`, the growth was -5.47% (active). With `Brc1ccc([I+]c2ccc(Br)cc2)cc1` the growth was -28.7% (active). For `COc1ccc(-c2nocc2-c2cc(OC)c(OC)c(OC)c2)cc1`, the growth was -12.4% (active). For `CN1[C@@H]2CC[C@H]1/C(=C\c1ccccc1)C1=C2[C@@H](c2ccccc2)C(C#N)=C(N)O1`, the growth was 80.4%. `CC(=O)C1CC(C)CCC1C(C)C` (stereo not given) gave a growth of 122%. Work on `COc1cc2c(Oc3ccc4[nH]c(C)cc4c3F)ncnc2cc1OCCCN1CCCC1` yielded a growth of 88.9%. In the case of `Nc1c2c(c(O)c3c1=C(CO)C=N3)=NCCS2=O` (stereo not given), the growth is reported as -75.1% (active). In the case of `CCCCCCCC(=O)SCC/C=C/[C@@H]1CC(=O)NCc2cc(ccn2)C2=N[C@@](C)(CS2)C(=O)N[C@@H](C(C)C)C(=O)O1`, the growth is reported as -56% (active). Work on `Cc1cc2c(-c3nc4ccccn4c3NC3CCCCC3)c(O)c(O)cc2c(O)c1-c1c(C)cc2c(-c3nc4ccccn4c3NC3CCCCC3)c(O)c(O)cc2c1O` yielded a growth of 14.8%. `Cc1nc(-c2cn3c(n2)-c2ccc(-c4cnn(C(C)(C)C(N)=O)c4)cc2OCC3)n(C(C)C)n1` gave a growth of 13.5%. In the case of `CO[C@@H](C)Cn1c(=O)n(C)c2cnc3ccc(-c4cncc(C(C)(C)O)c4)cc3c21`, the growth is reported as -24.6% (active). For `CC(N)C(Cc1ccc(Cl)cc1)c1ccc(Cl)cc1` (stereo not given), the growth was -81.2% (active). `ClCc1ccc(-c2ccc(Cn3cnc4c(Cl)nc(Cl)nc43)cc2)cc1` was tested, and the growth was 35.3%. `O=C(c1ccc(/C=C/c2n[nH]c3ccccc23)cc1)N1CCNCC1` was tested, and the growth was -42% (active). Work on `C/C(=C(/c1ccc(Cl)cc1)c1ccc(OCCN2CCCC2)cc1)c1ccccc1` yielded a growth of 24.3%. For `CC[C@@H]1C(=O)N(C)c2cnc(Nc3ccc(C(=O)NC4CCC(N5CCN(CC6CC6)CC5)CC4)cc3OC)nc2N1C(C)C` (stereo not given in full), the growth was -61.9% (active). For `CC(C)=CCc1cc2c(cc1O)C1=C(C(=O)C3=C(C1=O)S(=O)(=O)CCN3)C(C=C(C)C)O2` (stereo not given), the growth was -69.8% (active). In the case of `S=C(NCc1ccc2c(c1)OCO2)N1CCN(c2ncnc3c2oc2ccccc23)CC1`, the growth is reported as 4.16% (active). With `C=CC[n+]1c(/C=C/C=C2\N(C)c3ccccc3C2(C)C)sc2ccc(OC)cc21` the growth was -37.4% (active). In the case of `COCc1c(-c2ccc(NC(=O)Nc3cc(C(F)(F)F)ccc3F)c(F)c2)c2c(N)ncnn2c1CN1CCOCC1`, the growth is reported as -88.8% (active). Work on `Cn1cc(-c2cnn3c(N)c(Br)c([C@@H]4CCCNC4)nc23)cn1` yielded a growth of 14.3%. With `CNC(=O)c1nn(C)c2c1C(C)(C)Cc1cnc(Nc3ccc(N4CCN(C)CC4)cc3)nc1-2` the growth was -80.1% (active). `O=C(N/N=C/c1ccc(Cl)cc1)c1cc(-c2cc3ccccc3o2)nn1-c1ccccc1` gave a growth of 96.1%. For `C/C(=N\NC(=O)Cn1c(-c2ccc(S(C)(=O)=O)cc2)nc2ccccc21)c1ccc(Cl)cc1`, the growth was 93.4%. `C=CCN(/C=C1/C(=O)O[C@H](COC)[C@@]2(C)C1=C(O)C(=O)C1=C2[C@H](OC(C)=O)C[C@]2(C)C(=O)CC[C@@H]12)CC=C` gave a growth of 17.7%. In the case of `Cc1cn(-c2cc(NC(=O)c3ccc(C)c(Nc4nccc(-c5cccnc5)n4)c3)cc(C(F)(F)F)c2)cn1`, the growth is reported as 19.8%. For `N[C@@H]1CCCN(c2c(/C=C3\SC(=O)NC3=O)cccc2-c2ccccc2)C1`, the growth was 45.4%. With `O=C(Nc1ccc(C2=NCCCN2)cc1)c1ccc(C(=O)Nc2ccc(C3=NCCCN3)cc2)nc1` the growth was 125%. `CC(C)(C)OC(=O)N1CCC(O)[C@@H](O[Si](c2ccccc2)(c2ccccc2)C(C)(C)C)[C@H]1/C=C/c1ccccc1` (stereo not given in full) gave a growth of 49%. For `O=C(NC1CCNCC1)c1[nH]ncc1NC(=O)c1c(Cl)cccc1Cl`, the growth was -35.9% (active). In the case of `O=C1C=CC2(NN=C(c3ccccc3)N2c2ccccc2)c2cccc(O)c21` (stereo not given), the growth is reported as 80.8%. `N#Cc1c(-c2ccc(Cl)cc2)csc1NC(=O)Nc1cccc(C(F)(F)F)c1` was tested, and the growth was -0.881% (active). In the case of `C[C@@H](Oc1cc(-c2cnn(C3CCNCC3)c2)cnc1N)c1c(Cl)ccc(F)c1Cl`, the growth is reported as -78.5% (active). `O=C1C=CC2(NN=C(c3ccccc3)N2c2cccc(Cl)c2)c2cccc(O)c21` (stereo not given) was tested, and the growth was 103%. With `CC(C)Nc1cc(-c2c[nH]c(C(=O)N[C@H](CO)c3cccc(Cl)c3)c2)c(Cl)cn1` the growth was -19.2% (active). For `C=CCn1c(=O)c2cnc(Nc3ccc(N4CCN(C)CC4)cc3)nc2n1-c1cccc(C(C)(C)O)n1`, the growth was -29.5% (active). With `Cc1cc2c3c(cccc3c1)C(=O)c1ccccc1-2` the growth was 93.4%. In the case of `C[C@@H](Oc1cc(-n2cnc3ccc(CN4CCN(C)CC4)cc32)sc1C(N)=O)c1ccccc1C(F)(F)F`, the growth is reported as -17.1% (active).
